Counter-ions that a name gives are not always drawn. The full ranking holds about 1,000 compounds; the median of “cFRET/donor change relative to DMSO, normalised to beta-lapachone positive control (supercomplex I-IV assembly)” is about 0.18, and the lowest 2% start at about -1. This is one part of a sample in which the lowest values are shown more often than they occur.

The subject of the test is C2C12 (NDUFB8-AcGFP / COX8A-DsRed-Monomer FRET reporter). Description: cFRET/donor change relative to DMSO, normalised to beta-lapachone positive control (supercomplex I-IV assembly) (fraction of beta-lapachone effect); higher = more respiratory supercomplex assembly. The following applies: 40 µM; 24 h. On the procedure:
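Cells were treated with 40 uM compound for 24 h and imaged on an IN Cell Analyzer 6000. Corrected FRET was divided by donor signal (cFRET/donor) and measured in two replicate experiments. The score is (mean cFRET/donor of compound - mean DMSO) / (mean beta-lapachone 40 uM - mean DMSO). Compounds flagged for prominent cell death, abnormal morphology or decreased cell number were excluded.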
`CS(=O)(=O)c1cccc(CNc2nc(Nc3ccc4c(c3)CCC(=O)N4)ncc2C(F)(F)F)c1` gave a cFRET/donor change of 2.
Compound `CCCc1nn(C)c2c(=O)[nH]c(-c3cc(S(=O)(=O)N4CCN(C)CC4)ccc3OCC)nc12` [Sildenafil citrate salt] registered a cFRET/donor change of 0.123.
`CC(C)(NS(=O)(=O)c1ccc(Oc2ccc(F)cc2)cc1)C(=O)NO` showed a cFRET/donor change of 0.196.
The figure for `O=C(NOC[C@H](O)CO)c1ccc(F)c(F)c1Nc1ccc(I)cc1F` is 0.21; for `OC(CCN1CCCCC1)(c1ccccc1)C1CC2C=CC1C2` (configuration not stated) [Biperiden hydrochloride] it is 0.472; for `C[C@H](CCC(=O)NCCS(=O)(=O)O)[C@H]1CC[C@H]2[C@@H]3[C@H](O)C[C@@H]4C[C@H](O)CC[C@]4(C)[C@H]3C[C@H](O)[C@]12C` [Sodium Taurocholate hydrate] it is 0.0638.
On to `CC(=O)/C=C1/C(=O)N(C)c2ccccc21` [Supercinnamaldehyde], for which the cFRET/donor change was found to be 0.0218.
To `COCCOc1cc2ncnc(Cl)c2cc1OCCOC` belongs 0.0633; to `O=C1NCCc2[nH]c(-c3ccncc3)cc21`, -0.0657.
To `CC(N)=NCCCC[C@H](N)C(=O)O` [L-N6-(1-Iminoethyl)lysine hydrochloride] belongs -0.0938; to `COc1cc(OC)c(C=C2C(=O)Nc3ccccc32)c(OC)c1`, 0.382; to `NS(=O)(=O)c1cc2c(cc1Cl)N=CNS2(=O)=O` [Chlorothiazide], 0.223.
Consider `CCCCCCCCCCCCCCCC(=O)OC[C@H](COP(=O)(O)OCCNC(=O)[C@H](C)NC(=O)CC[C@@H](NC(=O)[C@H](C)NC(=O)[C@@H](C)O[C@H]1[C@H](O)[C@@H](CO)OC(O)[C@@H]1NC(C)=O)C(N)=O)OC(=O)CCCCCCCCCCCCCCC` (some centres not stated) [Mifamurtide], for which the cFRET/donor change amounted to -0.0931.
Take `N=C(N)c1ccc(OCCCCCOc2ccc(C(=N)N)cc2)cc1` [Pentamidine isethionate]: the cFRET/donor change was found to be 0.191.
The compound `O=C1Nc2ccc(I)cc2/C1=C/c1cc(Br)c(O)c(Br)c1` returned a cFRET/donor change of -3.
Take `CCCCc1ncc(/C=C(\Cc2cccs2)C(=O)O)n1Cc1ccc(C(=O)O)cc1` [Eprosartan mesylate]: the cFRET/donor change was -0.151.
In turn, `CC[N+](CC)(CC)CCOc1ccc(/C=C/c2ccccc2)cc1` came in with a cFRET/donor change of 0.391.
`COc1cc(NS(C)(=O)=O)ccc1Nc1c2ccccc2nc2ccccc12` [Amsacrine hydrochloride] yielded a cFRET/donor change of 0.257.
With `O=C(CCCCCN1CCN(c2ccccc2-c2ccccc2)CC1)NC1CCCc2ccccc21` (configuration not stated) [LP 12 hydrochloride hydrate], the cFRET/donor change was 1.51.
Compound `c1ccc(C2CN3CCSC3=N2)cc1` (single isomer, unassigned; (-)) [(-)-Tetramisole hydrochloride] gave a cFRET/donor change of 0.472.
In the case of `CCCOc1ccccc1-c1nc2[nH]nnc2c(=O)[nH]1` [Zaprinast], the cFRET/donor change was 0.225.
The compound `Nc1nc(=O)c(Br)c(-c2ccccc2)[nH]1` [Bropirimine] came in with a cFRET/donor change of -0.0226.
Consider `O=C1CCC(c2ccc(-n3ccnc3)cc2)=NN1` [Imazodan], for which the cFRET/donor change was determined as 0.0699.
In turn, `OC[C@H]1O[C@H]([S-])[C@H](O)[C@@H](O)[C@@H]1O.[Au+]` [Aurothioglucose] yielded a cFRET/donor change of -0.0527.
The figure for `COc1ccc(-c2cc(=O)c3c(O)c(OC)c(OC)cc3o2)cc1O` [Eupatorin] is 0.395; for `Nc1nc2ccc(Cl)cc2c2nc(-c3ccco3)nn12` it is 0.163; for `CCOC(=O)[C@@H](N)Cc1ccc(O)c(O)c1` [L-Dopa ethyl ester] it is -0.101.
For the compound `Cc1cc2c(cc1Cl)N(C(=O)Nc1ccc(Oc3cccnc3C)nc1)CC2`, the cFRET/donor change was -1.37.
For `CCNC(=O)[C@H]1O[C@@H](n2cnc3c(N)nc(NCCc4ccc(CCC(=O)O)cc4)nc32)[C@H](O)[C@@H]1O`, the cFRET/donor change turned out to be -0.069.
For `CCc1cccc(N(C)C(=N)Nc2cccc3ccccc23)c1`, the cFRET/donor change turned out to be 0.203.
`O=c1cc(-c2ccccc2)oc2c(O)c(O)ccc12` [7,8-Dihydroxyflavone hydrate] yielded a cFRET/donor change of -0.0745.
The compound `NC1CONC1=O` (racemic) [DL-Cycloserine] registered a cFRET/donor change of 0.397.
`CCCCC#Cc1nc(NC)c2ncn([C@@H]3O[C@H](CO)[C@@H](O)[C@H]3O)c2n1` registered a cFRET/donor change of 0.242.
Compound `CN(C)c1ccccc1CN1CCCN(Cc2ccccc2N(C)C)C1c1ccncc1` gave a cFRET/donor change of 0.598.
To `O=C1c2ccccc2C(=O)c2c(NCCc3ccc(O)cc3)ccc(NCCc3ccc(O)cc3)c21` belongs -1.29; to `COc1cccc2c1[C@@H]1CN(CCCCn3c(=O)[nH]c4c(sc5ncc(-c6ccccc6)nc54)c3=O)C[C@@H]1CO2` [Fiduxosin hydrochloride], -1.25; to `CN1Cc2sccc2C(c2ccc(O)c(O)c2)C1` (configuration not stated), 0.596.
Turning to `CCCC(CCC)C(=O)O[C@H]1C[C@H]2CC[C@@H](C1)[N+]2(C)C` [Anisotropine methyl bromide], the cFRET/donor change is 0.0542.
The compound `Nc1ccc(-c2ccc3ccccc3n2)cc1` [BF-170 hydrochloride] gave a cFRET/donor change of -0.429.
`O=C1c2c(O)ccc(O)c2C(=O)c2c(NCCNCCO)ccc(NCCNCCO)c21` [Mitoxantrone]: the cFRET/donor change turned out to be 0.111.
Take `CCCCN(CC)c1nc(C)nc2c1c(C)cn2-c1c(C)cc(C)cc1C`: the cFRET/donor change came out at 0.353.
In turn, `N#CC(C#N)=C(N)/C(C#N)=C/c1ccc(O)cc1` [Tyrphostin AG 112] returned a cFRET/donor change of 0.38.
To `O=C(Nc1cccnc1)N1CCC(Cc2cccc(Oc3ccc(C(F)(F)F)cn3)c2)CC1` [PF 3845 hydrate] belongs 0.494; to `C[C@H](c1ccc(F)cc1CCCC(=O)O)N(c1cc(F)ccc1F)S(=O)(=O)c1ccc(Cl)cc1`, 0.476.
In turn, `COCCOc1cc2nc[nH]c(=O)c2cc1OCCOC` yielded a cFRET/donor change of 0.343.
Compound `Cc1cn([C@H]2C[C@H](N=[N+]=[N-])[C@@H](CO)O2)c(=O)[nH]c1=O` [3'-Azido-3'-deoxythymidine] gave a cFRET/donor change of -0.184.
The figure for `O=Nc1ccc2oc(=O)ccc2c1` [6-Nitroso-1,2-benzopyrone] is -1.07; for `COc1ccc(S(=O)(=O)Nc2nc(-c3cccc([N+](=O)[O-])c3)cs2)cc1OC` it is 0.458.
In the case of `O=C(Nc1ccccc1C(=O)NC1CCCCNC1=O)c1cc2ccccc2s1` (configuration not stated), the cFRET/donor change worked out at 0.384.
As to `O=C(O)CCc1ccc(NCc2cccc(Oc3ccccc3)c2)cc1`, the cFRET/donor change is -0.4.
For the compound `O=C(CCSCc1ccco1)NNC(=O)N1Cc2ccccc2Oc2ccc(Cl)cc21`, the cFRET/donor change was 0.36.
Compound `C=C(c1ccc(C(=O)O)cc1)c1cc2c(cc1C)C(C)(C)CCC2(C)C` [Bexarotene] returned a cFRET/donor change of 0.499.

The record behind these values is the supplement of paper PMC9877034.
